These results are taken from PubChem BioAssay (NCATS).

One assay relates to Hek293T. The experiment in a line: Primary qHTS to identify gynecologic anti-cancer compounds using libraries of approved drugs and bioactive compounds (AID 1345084). Further: nearly all actives have a fitted effect of over 55% in size. Conditions: Gynecologic cancer cell panel viability, ATPlite luminescence, 48 h, control line for the selectivity index; series mostly up to 57.5 µM. In short, it runs like this: (§1)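 Luminescence from the ATPlite ATP-monitoring reagent indicates viable cell number; lower signal means cytotoxicity. Cells received compound 16 h after seeding and were exposed for 48 h across five concentrations.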

A further assay concerns JEG-3. Described as above. Conditions: Gynecologic cancer cell panel viability, ATPlite luminescence, 48 h; series mostly up to 57.5 µM. In short, it runs like this: as §1
The next assay has as its system OV90. The assay is described as above. Conditions: Gynecologic cancer cell panel viability, ATPlite luminescence, 48 h; series mostly up to 57.5 µM. The gist of the method:
as §1

The next assay has as its system PA-1. The description is as above. Conditions: Gynecologic cancer cell panel viability, ATPlite luminescence, 48 h; series mostly up to 57.5 µM. The gist of the method:
as §1

The next assay deals with SKOV3. The description is as above. Conditions: Gynecologic cancer cell panel viability, ATPlite luminescence, 48 h; series mostly up to 57.5 µM. The gist of the method:
as §1

In another assay the test system is Tov-21-G. The assay is described as above. Conditions: Gynecologic cancer cell panel viability, ATPlite luminescence, 48 h; series mostly up to 57.5 µM. In short, it runs like this:
as §1

For the next assay, the system named is Tov112D. The description is as above. Conditions: Gynecologic cancer cell panel viability, ATPlite luminescence, 48 h; series mostly up to 57.5 µM. The gist of the method: as §1
Assay [1] is described as follows: Drug repurposing screens with cells derived from glioblastoma tumor samples (AID 1345199). Further: nearly all actives have a fitted effect of over 40% in size. Further: potency means the concentration at half of the fitted maximal effect. The following applies: GBM patient neurospheres viability, ATP luminescence, 48 h. In short, it runs like this: (§2)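 Four patient lines of CD133+ GBM neurospheres were screened at several concentrations; hits were retested in those lines plus three slower-growing GBM lines, using 48-hour treatment and ATP-based viability.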

A further assay relates to astro. The assay is described as above. Conditions: viability, ATP luminescence, 48 h; series mostly up to 45.9 µM. In short, it runs like this:
as §2

The mark [2] stands for this setting: at 21.2 µM (top of the series), tumour line B.
The mark [3] stands for this setting: at 21.2 µM (top of the series), tumour line D.
The mark [4] stands for this setting: at 45.9 µM (top of the series), tumour line B.
[5] abbreviates: at 45.9 µM (top of the series), tumour line D.
Where [6] appears, read: at 46 µM (top of the series), tumour line A.

Results filed as inconclusive are left out. Unmarked numbers belong to inactive results. The source made the active and inactive calls. The call rests on the fitted dose curve; in most records, active means well fitted curve in the direction sought with a large enough effect; inconclusive means small, poorly fitted or top-dose-only effect, or another doubt; inactive means no such curve, though single readings can be large; an effect the other way counts as inactive or inconclusive.
On the % scale 0 is the no-effect control and ±100 the full control effect.

Regarding `COc1ccc(CN2CCNCC2)c(OC)c1OC`, the Potency entry with Hek293T, in the assay with JEG-3, in the assay on OV90, with PA-1, with SKOV3 and in the assay with Tov-21-G was “inactive” throughout. Besides, the Potency result in the assay with Tov112D and with astro was “inactive” in each case. For the same compound, the activity, negative = cell killing was -2.66% in assay [1] (setting [2]) and -1.27% in [1] (setting [3]).

As for `CN1C[C@@H](NS(=O)(=O)N(C)C)C[C@@H]2c3cccc4c3c(cn4C)C[C@H]21`, the Potency entry in the assay on Hek293T, in the assay with JEG-3, with OV90, in the assay with PA-1, in the assay with SKOV3 and in the assay with Tov-21-G was “inactive” throughout. Further, the Potency entry in the assay on Tov112D and in the assay on astro was “inactive” in each case. Besides, the figures for the activity, negative = cell killing in [1] (setting [4]) and in [1] (setting [5]) were -15.4% and -25.6%, respectively. Further, the Potency in [1] (tumour line A) is 10 µM (active).

Regarding `CCOC(=O)NC(O)C(Cl)(Cl)Cl` (configuration not stated), the Potency entry in the assay on Hek293T, with JEG-3, in the assay with OV90, with PA-1, with SKOV3 and in the assay with Tov-21-G was “inactive” in each case. Besides, the Potency result with Tov112D and in the assay with astro was “inactive” throughout. Also, the activity, negative = cell killing in assay [1] (setting [4]) is -7.26%; in assay [1] (setting [5]), -2.34%; in [1] (setting [6]) it was -17.3%.

Take `CN(C)CCc1c[nH]c2ccccc12`: the Potency result in the assay with Hek293T, with JEG-3, in the assay on OV90, in the assay with PA-1, in the assay with SKOV3 and in the assay on Tov-21-G was “inactive” each time. For the same compound, the Potency result in the assay on Tov112D and in the assay on astro was “inactive” each time. The activity, negative = cell killing in assay [1] (at 108 µM (top of the series), tumour line B) is -3.73%; in assay [1] (at 108 µM (top of the series), tumour line D), -2.02%.

In the case of `COc1ccc(C(=O)N2CCCC2=O)cc1`, the Potency result with Hek293T, in the assay with JEG-3, with OV90, with PA-1, with SKOV3 and in the assay with Tov-21-G was “inactive” each time. Besides, the Potency entry with Tov112D and with astro was “inactive” each time. Further, the activity, negative = cell killing is -4.07% in assay [1] (setting [4]) and -13.6% in [1] (setting [5]).

Turning to `Nc1ccc(N)cc1`, the Potency result with Hek293T, in the assay on JEG-3, with OV90, in the assay on PA-1, in the assay with SKOV3 and with Tov-21-G was “inactive” throughout. The Potency entry in the assay on Tov112D and in the assay on astro was “inactive” each time. The results for the activity, negative = cell killing in assay [1] (setting [4]) and in [1] (setting [5]) were -10.5% and -20.4%, respectively.

In the case of `C[C@@H]1CN(C2CCC(C#N)(c3ccc(F)cc3)CC2)CC[C@]1(C(=O)O)c1ccccc1` (some centres not stated), the Potency result in the assay with Hek293T, in the assay on JEG-3, in the assay on OV90, with PA-1, with SKOV3 and in the assay with Tov-21-G was “inactive” throughout. The Potency result with Tov112D and in the assay on astro was “inactive” each time. For the same compound, the figures for the activity, negative = cell killing in assay [1] (setting [2]) and in assay [1] (setting [3]) were -8.19% and -4.39%, respectively.

Consider `COC(=O)C1=CCCN(C)C1`, for which the Potency entry in the assay on Hek293T, with JEG-3, with OV90, with PA-1, with SKOV3 and with Tov-21-G was “inactive” each time. Also, the Potency result in the assay with Tov112D was “inactive”. The figures for the activity, negative = cell killing in assay [1] (setting [4]), in assay [1] (setting [5]) and in assay [1] (setting [6]) were -5.77%, -12.9% and -22.4%, respectively.

With `C[N+](C)(C)CCOC(=O)C(O)(c1ccccc1)c1ccccc1`, the Potency result in the assay with Hek293T, in the assay on JEG-3, in the assay with OV90, with PA-1, in the assay with SKOV3 and in the assay on Tov-21-G was “inactive” each time. Moreover, the Potency result in the assay on Tov112D and in the assay on astro was “inactive” each time. Further, the activity, negative = cell killing was -4.79% in [1] (setting [4]) and -23.3% in assay [1] (setting [5]).

As to `COP(=O)(OC)C(O)C(Cl)(Cl)Cl` (configuration not stated), the Potency result in the assay on Hek293T, in the assay with JEG-3, in the assay on OV90, in the assay with PA-1, with SKOV3 and with Tov-21-G was “inactive” in each case. Also, the Potency entry in the assay on Tov112D is “inactive”. In addition, the activity, negative = cell killing in assay [1] (setting [4]) is -5.86%; in [1] (setting [5]), -9.43%; in assay [1] (setting [6]), -20.1%.
